# According to PubChem BioAssay (NCI):
# Compounds without any hit were thinned out: in the full panel of roughly 83,000, 20% have a hit.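 48-hour exposure, single concentration, 96-well plates; percent growth endpoint where 0 means no net growth. Active: below 10.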 A number with no mark means an inactive call. Active and inactive are the calls of the source.
# Columns and labels:
# Assay in all cases: NCI-60 one-dose screen, 48 h (100 = growth as untreated, 0 = no growth, -100 = all killed)
# [1] = tested on: HCT-15 colon; settings: 10 µM unless noted
# [2] = tested on: HT29 colon; settings: 10 µM unless noted
# [3] = tested on: SNB-75 CNS; settings: 10 µM
# [4] = tested on: SNB-19 CNS; settings: 10 µM unless noted
# [5] = tested on: U251 CNS; settings: 10 µM unless noted
# [6] = tested on: PC-3 prostate; settings: 10 µM unless noted
# [7] = tested on: SK-MEL-5 melanoma; settings: 10 µM unless noted
# [8] = tested on: UACC-62 melanoma; settings: 10 µM unless noted
# [9] = tested on: LOX IMVI melanoma; settings: 10 µM unless noted
# [10] = tested on: SK-MEL-28 melanoma; settings: 10 µM unless noted
# [11] = tested on: SK-MEL-2 melanoma; settings: 10 µM unless noted
# [12] = tested on: EKVX NSCLC; settings: 10 µM unless noted
# [13] = tested on: SN12C renal; settings: 10 µM unless noted
# [14] = tested on: UO-31 renal; settings: 10 µM unless noted
# [15] = tested on: TK-10 renal; settings: 10 µM unless noted
# [16] = tested on: ACHN renal; settings: 10 µM unless noted
# [17] = tested on: A498 renal; settings: 10 µM unless noted
# [18] = tested on: CCRF-CEM leukemia; settings: 10 µM unless noted
# [19] = tested on: MOLT-4 leukemia; settings: 10 µM unless noted
# [20] = tested on: CAKI-1 renal; settings: 10 µM unless noted
Structure (SMILES),growth [1],growth [2],growth [3] [%],growth [4] [%],growth [5],growth [6],growth [7] [%],growth [8] [%],growth [9],growth [10],growth [11],growth [12] [%],growth [13] [%],growth [14],growth [15],growth [16],growth [17],growth [18],growth [19],growth [20]
c1ccc(-c2cn(-c3ccccc3)c(-c3ccccc3)n2)cc1,60.9%,70.5%,81.3,85.6,56.4%,59.5%,108,76.9,69.3%,98.9%,81.7%,89.1,97.7,41.4%,81.8%,91.1%,94.5%,-25.8% (active),-13.3% (active),
C=COC(=O)CCCCCCCCC,113%,100%,,97.6,105%,102%,107,99.2,98.5%,106%,108%,94.1,106,85.7%,109%,104%,96.4%,,,92.8%
CN(C[C@H]1Cc2c(cccc2N2CCN(Cc3ccccn3)CC2)CN1)[C@H]1CCCc2cccnc21,37.3%,36.9%,,57.6,32.5%,45.7%,55.8,85.1,44.9%,88.5%,73.2%,54.8,53.5,20.1%,58.7%,43.2%,65.9%,41.2%,41%,42.8%
O=C(O)/C=C/C(=O)c1ccc(Cl)cc1,103%,91.3%,,111,100%,106%,107,109,105%,115%,109%,114,112,90.1%,105%,106%,107%,,,107%
O=C1c2c(Cl)c(Cl)c(Cl)c(Cl)c2C(=O)C2(Cl)CC=CCC12Cl (stereo not drawn),-74.2% (active),-39.2% (active),,13.5,-30.2% (active),-55.4% (active),57.3,32.6,-84.3% (active),-58.8% (active),-49.4% (active),98.7,24.4,17.9%,-92.5% (active),-81% (active),104%,,,-15.1% (active)
CC(=O)c1cc2c(N)c(C(=O)Nc3cccc4c3OCCO4)sc2nc1C,97.3%,103%,,93.2,99.4%,91.4%,95.3,67.8,97.5%,94%,67.1%,102,103,90.2%,104%,104%,8.65% (active),96.7%,97.4%,71.7%
CCOC(=O)c1c(/N=C2\SC(=O)/C(=C\C(=O)OC)N2NC)sc2c1CCN(C(=O)OCC)C2,95.9%,99%,,99.2,101%,94.8%,99.5,97.7,94.2%,101%,92.5%,89.1,98.9,87%,121%,102%,110%,101%,106%,103%
COc1ccc(-n2c(=S)sc3c(Cl)nc(C)nc32)c(OC)c1,21%,-7.41% (active),,12.5,-39.6% (active),56.5%,80.1,51.6,-81.9% (active),-3.3% (active),23.2%,49.3,27,-36.2% (active),45.7%,56.8%,110%,-1.34% (active),-1.97% (active),-41.8% (active)
O=C(NCCCNc1nccc(-n2ccc3cccnc32)n1)c1c(F)cccc1F,99.9%,104%,,95.7,102%,96.8%,99.2,97.6,102%,111%,114%,93.4,99.4,92%,116%,94.6%,103%,101%,99.2%,86.3%
Nc1ccc(C(=O)CSc2nc3ccccc3[nH]2)cc1,99.6%,110%,,102,96.9%,104%,97.9,90.6,106%,116%,121%,81.7,102,87.5%,109%,110%,87.5%,106%,124%,96.1%
Cc1cc(N/N=C/c2nc(-c3ccc(Br)cc3)oc2C)c2cc(Cl)ccc2n1,37.9%,13.5%,,60.1,13.9%,80.7%,92.6,82.9,20.8%,60.7%,110%,95.7,48.4,86.6%,114%,86.9%,85.5%,-16.6% (active),3.49% (active),96.2%
CCCCCCCCC(C)OC(=O)c1nn(C(C)=O)c2ccccc12 (stereo not drawn),101%,103%,,107,94.7%,95.7%,97.7,92.3,103%,116%,97.7%,92.2,102,83.1%,93.2%,107%,109%,100%,109%,91.1%
CCCCNC(=O)Oc1ccc(/C(=C(\C)c2ccccc2)c2ccc(OCCN(CC)CC)cc2)cc1,17.7%,4.17% (active),,89.2,53.8%,59.6%,48.2,68.3,74.8%,75.7%,92.1%,80.8,83.3,44.1%,88.1%,88%,65.3%,60.1%,42%,82.5%
NC(=O)c1c(NC(=S)Nc2ccc(OC(F)(F)F)cc2)sc2c1CCC1(C2)OCCO1,97.5%,95.6%,,97.5,97.2%,92.6%,98.2,77.1,98%,104%,93.9%,93.1,95.4,88%,106%,99.9%,90.4%,93.8%,87.3%,93.6%
CC(C)(C)n1cc(-c2ccnc(NCCCNS(=O)(=O)c3ccc(Br)cc3)c2)c(-c2cccc(O)c2)n1,-47.3% (active),1.23% (active),,48.7,29.5%,16.9%,15.1,42.9,-75.6% (active),-32.1% (active),19%,50.1,42.9,39%,90.1%,33.1%,35.1%,25.5%,6.97% (active),36.7%
CC(C)(C)n1cc(-c2ccnc(NCCCNS(=O)(=O)c3ccc(F)cc3)c2)c(-c2cccc(O)c2)n1,0.588% (active),13.9%,,71.3,50.5%,27.5%,13.3,59.8,-51.5% (active),39.2%,52.2%,49.8,53.4,59.4%,97.6%,38.2%,59%,35.7%,34.2%,55%
